Test systems include NCI-H23 lung; NCI-H226 lung; NCI-H322M lung; HOP-62 NSCLC; NCI-H460 lung; HOP-92 NSCLC; NCI-H522 lung; A549/ATCC NSCLC; 786-0 renal; COLO 205 colon; DU-145 prostate; K-562 leukemia; MALME-3M melanoma; MDA-MB-231 breast; RXF 393 renal; SF-268 CNS; SF-295 CNS; SF-539 CNS; UACC-257 melanoma; M14 melanoma.
What all share (experiment): NCI-60 one-dose screen, 48 h (100 = growth as untreated, 0 = no growth, -100 = all killed)
Holding throughout (conditions): 10 µM unless noted

Compounds without any hit were thinned out: in the full panel of roughly 83,000, 20% have a hit.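 Activity criterion: percent growth below 10, measured after cells in 96-well plates were exposed to a single compound concentration for 48 hours.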 A number with no mark means an inactive call. Calls of active or inactive are those of the source.

For the compound `CN(C)c1cccc2c(S(=O)(=O)/N=C(\N)Nc3nc4ccccc4s3)cccc12`, the growth in the assay on NCI-H23 lung is 66.6%; in the assay on NCI-H226 lung it was 69.8%; in the assay with NCI-H322M lung, 83.4%; with HOP-62 NSCLC it was 40.6%; in the assay on NCI-H460 lung, 30.3%; in the assay on HOP-92 NSCLC, 60.2%. The growth in the assay on NCI-H522 lung is 30.1%; in the assay with A549/ATCC NSCLC, 52.3%; in the assay with 786-0 renal, 77.6%; in the assay on COLO 205 colon it was 85.6%; with DU-145 prostate, 96%; in the assay with K-562 leukemia, 21.9%. Moreover, the growth with MALME-3M melanoma is 73.7%; with MDA-MB-231 breast it was 68.3%; in the assay on RXF 393 renal, 54.6%; in the assay with SF-268 CNS, 69.7%; in the assay with SF-295 CNS, 33.6%; in the assay on SF-539 CNS, 52.4%. The growth is 78.3% with UACC-257 melanoma and 45.3% in the assay on M14 melanoma.

Take `Cc1nc2ncccc2nc1Nc1ccc(S(=O)(=O)Nc2ccccn2)cc1`: the growth with NCI-H23 lung was 90.6%; with NCI-H226 lung, 94.5%; with NCI-H322M lung, 96.1%; in the assay with HOP-62 NSCLC, 97%; in the assay with NCI-H460 lung, 106%; with HOP-92 NSCLC, 54.3%. For the same compound, the growth was 81.6% in the assay with NCI-H522 lung; 101% with A549/ATCC NSCLC; 94.9% with 786-0 renal; 98.5% in the assay on COLO 205 colon; 105% in the assay on DU-145 prostate; 106% in the assay on K-562 leukemia. Moreover, the growth in the assay with MALME-3M melanoma was 107%; with MDA-MB-231 breast it was 89.1%; in the assay on RXF 393 renal it was 109%; in the assay on SF-268 CNS, 98.4%; in the assay with SF-295 CNS, 104%; in the assay on SF-539 CNS it was 97.5%. The growth with UACC-257 melanoma was 107%; in the assay with M14 melanoma, 97.5%.

In the case of `Cc1ccc(S(=O)(=O)NCCNc2nccc(-c3c(-c4cccc(N)c4)nc4sccn34)n2)cc1`, the growth in the assay with NCI-H23 lung was 91.7%; with NCI-H226 lung, 79.6%; in the assay on NCI-H322M lung, 108%; in the assay with HOP-62 NSCLC, 105%; in the assay on NCI-H460 lung, 94.7%; with HOP-92 NSCLC, 94%. Also, the growth in the assay with NCI-H522 lung was 83.5%; with A549/ATCC NSCLC it was 87.4%; in the assay with 786-0 renal, 96.3%; in the assay on COLO 205 colon, 105%; in the assay with DU-145 prostate, 96.9%; in the assay with K-562 leukemia it was 67.1%. Moreover, the growth is 106% with MALME-3M melanoma; 85.9% with MDA-MB-231 breast; 102% in the assay on RXF 393 renal; 86.7% with SF-268 CNS; 95.6% with SF-295 CNS; 101% in the assay on SF-539 CNS. The growth in the assay with UACC-257 melanoma was 91.1%; in the assay with M14 melanoma, 107%.

`CCOC(=O)c1ccc2c(c1)c1c(C)c3cccnc3c(C)c1n2C`: the growth with NCI-H23 lung was 56.7%; with NCI-H226 lung, 53.1%; with NCI-H322M lung, 56.9%; in the assay on HOP-62 NSCLC, 72.7%; with NCI-H460 lung, 22.5%; with HOP-92 NSCLC, 67.9%. The growth in the assay with NCI-H522 lung is 49.1%; with A549/ATCC NSCLC, 67.7%; in the assay on 786-0 renal, 51.3%; in the assay on COLO 205 colon, 50.3%; in the assay with DU-145 prostate, 52.7%; in the assay with K-562 leukemia, 39.5%. The growth is 68.7% with MALME-3M melanoma; 50.7% in the assay on MDA-MB-231 breast; 75.6% in the assay on RXF 393 renal; 50.9% in the assay with SF-268 CNS; 67% in the assay on SF-539 CNS; 115% in the assay on UACC-257 melanoma. Also, in the assay on M14 melanoma, the growth was 53.2%.

In the case of `COc1ccc(/C=C2/C(=O)NC(SCC(=O)N3CCN(c4cc5c(cc4F)c(=O)c(C(=O)O)cn5C4CC4)CC3)=NC2N)cc1OC` (stereo not drawn), the growth was 102% in the assay on NCI-H23 lung; 98.5% in the assay on NCI-H226 lung; 111% in the assay with NCI-H322M lung; 110% in the assay with HOP-62 NSCLC; 107% in the assay with NCI-H460 lung; 101% in the assay with HOP-92 NSCLC. Moreover, the growth in the assay with NCI-H522 lung is 99%; with A549/ATCC NSCLC it was 107%; in the assay with 786-0 renal, 102%; with COLO 205 colon, 113%; in the assay on DU-145 prostate, 104%; in the assay on K-562 leukemia it was 107%. Moreover, the growth with MALME-3M melanoma was 108%; with MDA-MB-231 breast, 106%; with RXF 393 renal it was 109%; in the assay with SF-268 CNS it was 96.8%; in the assay with SF-295 CNS, 93.9%; in the assay on SF-539 CNS, 101%. Besides, the growth is 108% with UACC-257 melanoma and 106% in the assay with M14 melanoma.

For `COc1ccc(/C=C/c2c(C(C)=O)c(C)nc3ccccc23)cc1`, the growth was 60.9% in the assay on NCI-H23 lung; 92.6% in the assay with NCI-H226 lung; 99.3% with NCI-H322M lung; 79.2% in the assay with HOP-62 NSCLC; 100% in the assay on NCI-H460 lung; 79.3% in the assay with HOP-92 NSCLC. Besides, the growth is 61.2% with NCI-H522 lung; 80.6% in the assay with A549/ATCC NSCLC; 94.9% in the assay on 786-0 renal; 106% in the assay with COLO 205 colon; 97.7% with DU-145 prostate; 52.4% with K-562 leukemia. Moreover, the growth in the assay on MALME-3M melanoma was 101%; in the assay on MDA-MB-231 breast it was 82.8%; in the assay on RXF 393 renal, 86.6%; with SF-268 CNS, 97.5%; in the assay with SF-295 CNS it was 85.3%; with UACC-257 melanoma, 64.7%. Moreover, the growth in the assay with M14 melanoma was 99.2%.

As for `COc1ccc(NC(=O)c2cc(OC)c(OC)c(OC)c2)cc1O`, the growth was 52.2% with NCI-H23 lung; 99.9% in the assay on NCI-H226 lung; 68.2% in the assay with NCI-H322M lung; 35.1% in the assay with HOP-62 NSCLC; 17.2% in the assay with NCI-H460 lung; 37.4% in the assay with HOP-92 NSCLC. In addition, the growth with NCI-H522 lung was -41% (active); in the assay with A549/ATCC NSCLC, 48.6%; with 786-0 renal, 38.5%; in the assay on COLO 205 colon it was 40.4%; in the assay on DU-145 prostate, 36.6%; in the assay on K-562 leukemia, 27.7%. Also, the growth is 46.5% with MALME-3M melanoma; 58.5% with MDA-MB-231 breast; 46.4% in the assay with RXF 393 renal; 44.1% with SF-268 CNS; 35.5% in the assay on SF-295 CNS; 21.5% with SF-539 CNS. Also, the growth in the assay on UACC-257 melanoma was 58.2%; with M14 melanoma, 36%.

Regarding `Cc1cc(N/N=C/c2nc(-c3ccc(Br)cc3)oc2C)c2cc(Cl)ccc2n1`, the growth with NCI-H23 lung was 101%; in the assay on NCI-H226 lung, 84.7%; with NCI-H322M lung it was 91.9%; with HOP-62 NSCLC it was 107%; in the assay with NCI-H460 lung, 12.8%; with HOP-92 NSCLC it was 72%. The growth was 76.5% in the assay with NCI-H522 lung; 65.5% with A549/ATCC NSCLC; 34.1% in the assay with 786-0 renal; 104% with COLO 205 colon; 60.7% with DU-145 prostate; -17.6% (active) in the assay with K-562 leukemia. In addition, the growth is 55.6% in the assay with MALME-3M melanoma; 67.2% in the assay on MDA-MB-231 breast; 85.5% with RXF 393 renal; 80% in the assay with SF-268 CNS; 101% in the assay with SF-295 CNS; 98.5% with SF-539 CNS. Also, the growth in the assay on UACC-257 melanoma was 95.6%; in the assay with M14 melanoma it was 40.8%.

The values are drawn from PubChem BioAssay (NCI).
